The sample as a whole holds a higher share of hits than the screen did.
Pf Dd2 growth: Plasmodium falciparum Dd2 growth inhibition. P. falciparum Dd2 growth, SYBR Green, 72 h. Potency, µM (series often up to 28.9 µM), without a hit: at the top dose activity, negative = inhibition, hits mostly inhibitors. 120,000 compounds, 4.3% hits. AID 1347417; active = well fitted inhibition curve with a large enough effect;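 also: plate controls were DMSO vehicle for no effect and reference drug for full effect; nearly all actives have a fitted effect of over 65% in size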
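Infected erythrocytes (Dd2, 0.3% parasitemia, 2.5% hematocrit final) are added to compound in RPMI-1640/Albumax II medium, grown 72 h at 37C in low oxygen, then lysed with saponin/Triton-X containing SYBR Green and read by fluorescence.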
* marks the source's active call; other numbers are inactive results; i = inactive; [ ] = dose if it differs, or a comment. Potency is read from the fitted curve at half-maximal effect.

SMILES	Pf Dd2 growth
c1cc(-c2ccnc(NCC3(N4CCOCC4)CCCCC3)n2)ccn1	-18.4%
Cc1cccc(CN2C(=O)c3ccccc3S(=O)(=O)c3ccc(C(=O)NC4CCCCC4)cc32)c1	-3.6%
O=C1NCCN1C1CCN(S(=O)(=O)c2cccs2)CC1	14.9%
Cc1nn(-c2ccc(C(C)(C)C)cc2)c(C)c1[C@@H]1C=C[C@@H](NC(=O)CCCC(=O)O)C1	i
Cc1[nH]ncc1CNC(=O)CCc1ccc2c(c1)CN(C(=O)NC(C)C)CCO2	4.5%
Cc1ccc(CN2C[C@H]3CN(C(=O)C4CCOCC4)CCN3C2=O)cc1	-3.3%[44.1 µM]
CCOC(=O)c1c(NC(=O)c2ccc(S(=O)(=O)N3CCC(C)CC3)cc2)sc2c1CCN(CC)C2	8.91µM*
CCC1CCCCN1CCCNC(=O)c1ccc2c(c1)N(Cc1cccc(C)c1)C(=O)c1ccccc1S2(=O)=O (stereo not given)	3.98µM*
CCOCCn1c(=O)[nH]c2cc(C(=O)NCc3noc(CC)n3)ccc21	5.3%
O=C(C1CCCC1)N1CC2(CCN(CC3CCCCC3)C2)Cc2ccccc21 (stereo not given)	11.2µM*
O=C(C1CCCC1)N1CC2(CCN(Cc3ccccn3)CC2)Cc2ccccc21	10µM*
O=C(Cn1ccn2nc(-c3ccc(F)cc3)c(CO)c2c1=O)NCCCc1ccccc1	i
CCCCN(CC)CCNC(=O)c1cc2c(=O)[nH]c3ccccc3c2n1C	i
Cc1nn2c(c1-c1ccccc1Oc1ccccc1)N(C(=O)c1ccc(F)cc1)CCC2	i
COc1ccc(C2C=C(c3ccc(F)cc3)Nc3nc(-c4ccc(Cl)cc4)nn32)cc1 (stereo not given)	1.12µM*
Fc1cccc(-c2cnc(Nc3cncnc3)c3c2CCO3)c1	-27.0%[44.1 µM]
COCc1ncc(C)n1CCNC(=O)c1n[nH]c(=O)c2ccccc12	15.9%
COCc1cn(C[C@H]2C[C@@H](NC(=O)C3CCOCC3)[C@H](O)[C@@H]2O)nn1	25.2%[44.1 µM]
CNC(=O)c1noc(CN2CCCC(C)(c3ccccc3)C2)n1 (stereo not given)	-15.1%
COc1ccc(C(=O)N2CCCC3(C2)C(=NC2CCCCC2)NC(=O)N3c2cc(F)cc(F)c2)cc1 (stereo not given)	-9.8%
COCCN1C(=O)c2cccn2CC1CNC(=O)c1ccc(OC)cc1 (stereo not given)	25.2%
O=C(Cc1ccccc1F)N1CCC(c2nc3c(nnn3Cc3cccc(Cl)c3)c(=O)[nH]2)CC1	10µM*
O=C1NCCCCCN(C(=O)NC2CCCCC2)[C@@H]2C[C@@H](C(=O)N3CCc4ccccc4C3)C[C@H]12	8.91µM*
COc1cccc(CCC(=O)N2CCC(c3n[nH]c(=O)n3-c3ccc(C)cc3)CC2)c1	i
Cc1cc(C)c(NC(=O)Cn2c(=O)n(Cc3ccccc3)c(=O)c3c(C)c(C(=O)N(C)C)sc32)c(C)c1	-26.7%
SMILES	Pf Dd2 growth
COc1ccc(CC(=O)N2[C@@H]3CC[C@H]2CC(NC(=O)c2cnc(C)cn2)C3)cc1OC (stereo not given in full)	14.2%
CC(=O)N1CC2(CCCN(CC3CCCCC3)C2)Cc2ccccc21 (stereo not given)	10µM*
O=C(Nc1c(C(=O)N2CCN(c3ccccc3F)CC2)oc2ccccc12)c1ccccc1F	-22.5%
COCCc1noc([C@@H]2CC(F)(F)CN2C(=O)c2ccc(C)cn2)n1	38.0%
O=C1CCN(C2CCOCC2)CCCC(c2nc(-c3cccnc3)no2)CCN1 (stereo not given)	-1.1%
COC(=O)c1cccc(NC(=S)N[C@@H]2C=C[C@@H](c3c(C)nn(-c4ccc(F)cc4)c3C)C2)c1	-19.8%
CC(=O)c1cccc(-n2c(=O)c3c4c(sc3n(CC(=O)Nc3ccccc3F)c2=O)CN(C(C)=O)CC4)c1	17.1%
Cc1ccc(CNC(=O)Cn2c(=O)n(Cc3ccccc3)c(=O)c3sc4ccccc4c32)cc1	41.6%
CS(=O)(=O)N1CCCN(C(=O)Nc2ccccc2)CCNC(=O)CC1c1ccccc1 (stereo not given)	-7.1%
CCc1nnc(SCC(=O)Nc2ccc(OC)c(OC)c2)c2cc3occc3n12	0.8%
COc1ccccc1N1CCN(C(=O)CCS(=O)(=O)c2cc(Br)cc3c2N(C(=O)C2CC2)CC3)CC1	10µM*
Cc1ccc(C)c(C(=O)CSc2nc3cc(C(=O)NC4CCCC4)ccc3c(=O)n2CC2CCCO2)c1 (stereo not given)	10µM*
O=C(NC1CCN(c2cc(-c3ccccc3)[nH]n2)C1)c1ccccc1F (stereo not given)	5.3%
CNC(=O)c1noc(CN2CCCC(CCc3c(F)cccc3F)C2)n1 (stereo not given)	-21.2%
CC(=O)N1CCN(C(=O)C[C@@H]2c3nc(NC(=O)C4CCC4)sc3C[C@@H]3[C@](C)(CO)[C@H](O)CC[C@]32C)CC1	-21.9%
CC1CCCCN1C(=O)CSc1nc(-c2ccccc2)no1 (stereo not given)	10µM*
Cc1nn(C)c(C)c1CCC(=O)N1CCc2[nH]cnc2C1C(=O)O (stereo not given)	-20.2%
O=C1CNc2ccc(C(=O)N3C[C@H](CO)C[C@H](CN4CCCC4)C3)cc2N1	-9.1%
COc1cccc(C(=O)N2CCCC(c3nn(-c4ccc(Cl)cc4)c(=O)[nH]3)C2)c1 (stereo not given)	-20.7%
CN(C)C(=O)N1CCCC(C(=O)NCCc2nc(-c3ccccn3)no2)C1 (stereo not given)	-3.8%
COc1ccc2sc(N(Cc3cccnc3)C(=O)COc3ccccc3)nc2c1	i
Cc1ccc(C(C)C)c(OCC(=O)Nc2nc3c(s2)CCCC3)c1	0.0%
COc1ccc(-c2cnc([C@@H]3COCCN3)[nH]2)cc1	i
CCC(=O)C1=C(c2ccc(F)cc2)N(C(=O)CC)n2c(nnc2-c2ccc(OC)cc2)S1	3.16µM*
Cc1ccn2c(C(=O)NCc3cccnc3N3CCN(C)CC3)c(C)nc2c1	-9.9%
SMILES	Pf Dd2 growth
COc1c(C)cc(C(C(=O)O)N2CCC(CN3CCCC3=O)CC2)cc1C (stereo not given)	15.7%
NC(=O)[C@@H]1CCCN1c1ccc(-c2nc(Cc3ccccc3)no2)cn1	i
CCc1nc(C)c(C(=O)N2CCC3(CC2)CC(c2ccccc2)CN(CC)C3)o1 (stereo not given)	i
Cc1cccc(NC(=O)C2Cn3cccc3C(=O)N2)c1 (stereo not given)	2.4%
Cc1ccc(-c2nc3ccccn3c2Nc2ccc3c(c2)OCCO3)s1	i
CNC(=O)[C@@H](CC(C)C)N1CCC[C@H]1C(=O)N[C@@H](CO)CC(C)C	-19.0%[44.1 µM]
c1coc(-c2nc3ccncc3[nH]2)c1	-24.1%[44.1 µM]
COc1cccc(N2C(=O)NC(=NC3CCCCC3)C23CCN(Cc2ccc(F)cc2)C3)c1 (stereo not given)	-1.1%
Cn1cnc(C(=O)N2CCCCCCNC(=O)[C@@H]3CCCC[C@@H]32)c1	9.9%
COc1ccc(C(=O)Nc2ccnn2C2CCN(C(C)=O)CC2)cc1	4.6%
CNC(=O)N1CCC(Cc2noc(C3CCOCC3)n2)C1 (stereo not given)	1.6%
CC(C)Oc1ccc(CNC(=O)CCCN2C(=O)CCn3nc(-c4cccn4C)cc32)cc1	3.9%
NC(=O)COc1ccc(C(=O)N[C@@H]2CN(Cc3ccccn3)CCC[C@H]2O)cc1	-26.5%[44.1 µM]
COc1ccccc1CCC(=O)N1CCCC(Nc2ccc(F)cc2)C1 (stereo not given)	-17.3%
CCCCc1cc(C[C@@H]2C[C@H](NC(=O)NCC)C2(C)C)no1	i
O=C(c1ccccc1OCC1CCCN(Cc2cccnc2)C1)N1CCCCC1 (stereo not given)	-8.4%
CC(=O)N1CCC(NC[C@@H]2C=C(C)[C@H](Cc3nc4ccc(F)cc4[nH]3)C[C@H]2C(C)C)CC1	11.2µM*
COc1cccc(NC(=O)Cn2cc(C(=O)c3ccc(C)cc3)c(=O)c3cc(OC)ccc32)c1	-19.3%
N#Cc1cccc(-c2ccnc(N[C@H]3CO[C@H]4[C@@H]3OC[C@H]4OC(=O)Nc3cccc4ccccc34)n2)c1	11.2µM*
CN(C)c1cccc(C(=O)N2CCC(c3c[nH]c4ccccc34)(c3c[nH]c4ccccc34)CC2)c1	3.98µM*
CCCOCC(=O)N1CCCC(c2cc(N3CCCC3)nc(C)n2)C1 (stereo not given)	-4.6%
